G9a block = G9a (human) methyltransferase inhibition. Q96KQ7. G9a H3K9 monomethylation, AlphaScreen, 2 h. Potency, µM (series often up to 102 µM), for the others: at the top dose activity, negative = inhibition, usual class: inhibitors. hit rate 8.8% among 350,000. AID 504332; note: potency is the fitted concentration of half-maximal effect; nearly all actives have a fitted effect of over 75% in size
Target sequence (Q96KQ7 913-1193 limits assumed): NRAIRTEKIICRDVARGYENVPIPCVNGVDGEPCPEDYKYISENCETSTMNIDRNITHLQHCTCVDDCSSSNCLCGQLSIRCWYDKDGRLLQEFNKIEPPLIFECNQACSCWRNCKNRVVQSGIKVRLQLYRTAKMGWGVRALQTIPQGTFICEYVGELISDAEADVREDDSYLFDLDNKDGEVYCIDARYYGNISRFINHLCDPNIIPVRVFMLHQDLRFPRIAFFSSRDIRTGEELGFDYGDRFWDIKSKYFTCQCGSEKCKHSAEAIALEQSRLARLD
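Signal arises when biotinylated H3K9 peptide, once monomethylated, bridges streptavidin donor and antibody-captured acceptor beads. Enzyme at 20 nM was preincubated 15 min with test compounds; peptide 500 nM and SAM 20 uM then reacted for 2 h.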
Tau fibril ThT = blocks human tau fibril formation measured by thioflavin T; P10636; recombinant tau K18 P301L, heparin-induced fibrillization, ThT fluorescence; Potency, µM (doses to about 57.4 µM), for inactives: top-dose activity, negative = inhibition, most hits filed as inhibitors; hit rate 2.1% among 270,000; AID 1460; note: potency is the fitted concentration of half-maximal effect; nearly all actives have a fitted effect of over 55% in size
Target sequence (P10636 561-689 P618L limits assumed): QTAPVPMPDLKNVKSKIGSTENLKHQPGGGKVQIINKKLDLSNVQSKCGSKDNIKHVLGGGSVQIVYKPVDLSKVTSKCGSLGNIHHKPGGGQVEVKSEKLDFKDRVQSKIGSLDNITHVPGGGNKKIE
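Aggregation was driven by heparin (20 uM final) acting on recombinant tau […] bearing P301L in 100 mM sodium acetate pH 7; fibrils were detected with Thioflavin T.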
Coupling enz = coupling enzyme interference in Giardia aldolase counter-screen. hit rate 0.67% among 290,000. coupling enzyme system counterscreen, AmpLite Red fluorescence. AID 2472. activity change, negative = inhibition, % at 58.2 µM, hits read low; in the data active = activity change below about -30%
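Fluorescence at 525 nm excitation and 598 nm emission measured inhibition of the coupled detection system without aldolase. Compounds (at 57.5 uM final) were preincubated 10 min at room temperature with coupling enzyme reagent before a 20 min substrate/AmpLite Red step.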
Tau fibril FP = inhibitors of human tau fibril formation | hit rate 0.39% among 280,000 | AID 1468 | Potency, µM (titrated, usually from 57.7 µM), for the others: at the top dose activity, negative = inhibition, usual class: inhibitors | P10636 | K18 P301L tau heparin fibrillization, Alexa594 FP, 6 h; note: potency is the fitted concentration of half-maximal effect; nearly all actives have a fitted effect of over 55% in size
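Heparin (20 uM) drove fibril formation of recombinant tau K18 P301L, 15 uM unlabeled with 0.24 uM Alexa 594 label, for 6 hr at 37 C in 100 mM sodium acetate pH 7. Fluorescence polarization (555/632 nm) read 1 hr after 30 uM ThT.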
Tau fluor counter = counter-screen for tau fibril formation inhibitors. tau K18 P301L (four-repeat tau fragment) Alexa594 fluorescence, heparin fibrillization. Potency, µM (doses to about 57.7 µM), for the others: at the highest dose activity change, negative = decrease. hit rate 0.93% among 280,000. AID 1463; note: potency is the fitted concentration of half-maximal effect; nearly all actives have a fitted effect of over 55% in size
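Human K18 P301L tau (15 uM unlabeled plus 0.24 uM Alexa 594-labeled, final) in 100 mM sodium acetate pH 7 was mixed with compound and 20 uM heparin and incubated 6 hr at 37 C.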
Sfp PPTase inh = blocks B. subtilis Sfp PPTase activity | Q9F4F7 | Biochemical Sfp PPTase activity, qHTS | Potency, µM, for the others: largest response in the series, negative = inhibition, most hits filed as inhibitors | hit rate 3.5% among 310,000 | AID 1490;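 note: the enzyme is Sfp with the accession as filed and its product quenches rhodamine fluorescence; potency is the fitted concentration of half-maximal effect; 0% = enzyme reaction without inhibitor and -100% = no enzyme wells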
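Buffer: 50 mM Hepes-Na pH 7.6, 10 mM MgCl2, 0.01% Nonidet P-40, 0.01% BSA. Enzyme 15 nM, pre-exposed to compound 15 min; substrates then added and fluorescence change tracked over 30 min.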
The depositor's hits bear a star; ? = inconclusive; . = not tested or not shown; [ ] = remark or other dose. Most compounds without a hit are left out; they make up all but 11% or so of the library. Unless noted, calls come from the whole dose curve; as a rule, active = well fitted curve in the direction sought with a large enough effect; inconclusive = small, poorly fitted or top-dose-only effect, or another doubt; inactive = no such curve, though single readings can be large; an effect the other way counts as inactive or inconclusive. Unless noted, % is set by controls: 0 for no effect and ±100 for the full control effect.

SMILES	G9a block	Tau fibril ThT	Coupling enz	Tau fibril FP	Tau fluor counter	Sfp PPTase inh
O=C1C(=O)N(Cc2ccccc2)C(c2cccc(O)c2)/C1=C(\O)c1ccc2c(c1)OCCO2 (centres undefined)	44.7µM*	.	3.4	.	.	0.3%
O=C(/C=C/c1ccco1)NC(=S)Nc1ccccc1N1CCCC1	15.8µM*	4.1%	-12.1	2.8%	4.7%	26.8%
COC(=O)C1(C(=O)OC)Cc2conc2[C@H]1c1ccccc1	.	?	1.3	?	?	-4.2%
CCc1ccc(NC(=O)C(Cc2ccccc2)NS(=O)(=O)c2ccc3c(c2)c(=O)n(C)c(=O)n3C)cc1 (centres undefined)	-30.4%[59 µM]	-0.9%	.	-7.1%	?	.
CCSc1nc2sc3c(c2c2[n+]1CC(CBr)O2)CCCC3 (centres undefined)	25.1µM*	-26.2%	4.2	-2.9%	-27.4%	50.1µM*
Cc1cc(NC(=O)c2cc(-c3ccc(Cl)cc3)on2)n(-c2ccccc2)n1	-30.8%[59 µM]	3.6%	.	-4.8%	-1.7%	.
O=C(NCCCN1CCCC1)c1ccc2c(Cl)c3c(nc2c1)CCCC3	?	-6.8%	-3.3	-0.2%	4.2%	79.4µM*
Oc1ccc(Nc2nc(-c3ccc(Cl)cc3)cs2)cc1	.	3.98µM*	0.5	?	7.94µM*[quencher]	-20.0%
COc1cccc(C2Nc3ccccc3NC3=C2C(=O)CC(C)(C)C3)c1 (centres undefined)	20.4%	.	0.1	.	.	21.5%
c1ccc(CCn2c(SCc3ccccc3)nnc2-c2ccncc2)cc1	-21.6%[59 µM]	5.0%	1.4	8.5%	3.7%	?
COc1ccccc1OCC#CCNC1CCCCC1C (centres undefined)	8.91µM*	-0.7%	-0.9	-3.8%	-0.4%	-8.3%
CC(=O)Oc1c(C)cc(O)c2ccccc12	-27.2%[12.7 µM]	25.1µM*	-32.2*	?	?	10.9%
COc1cc(/C=N/n2cc(-c3ccccc3)[nH]c2=S)cc(OC)c1O	0.501µM*	20µM*	-3.0	12.0%	?	20µM*
NC(=O)N/N=C/c1cn(-c2ccccc2)nc1-c1ccccc1	10.6%	4.0%	-1.5	-14.4%	-24.2%	-23.5%
c1ccc2c(N3CCNCC3)nc(-c3ccoc3)nc2c1	.	?	1.5	-7.8%	-3.3%	2.0%
COc1ccc(S(=O)(=O)Nc2ccc3c(c2)OCO3)cc1OC	50.1µM*	?	5.0	2.5%	-18.6%	-7.7%
COc1ccc(C)cc1NS(=O)(=O)c1cc(Br)cc2c1N(C(C)=O)C(C)C2 (centres undefined)	-29.0%[59 µM]	-8.0%	.	-5.6%	-25.2%	.
C/C(CC(=O)Nc1ccc(Cl)cc1)=N\NC(=O)C(=O)N1CCCCC1	-5.2%	-10.8%	3.5	-3.3%	-7.0%	2.2%
CC1CC2(CCCCC2)Nc2ccc3ccccc3c21 (centres undefined)	?	?	-6.3	5.0%	-25.5%	-24.2%
N#C/C(=C\c1ccncc1)C(N)=O	-47.5%	1.1%	3.5	2.9%	7.3%	21.4%
COC(=O)/C(C(C)=O)=C(\C=C\N(C)C)N(C)C	12.6%	-5.1%	3.0	10.9%	-5.7%	6.8%
CN(C)CCCN(C(=O)c1cc(Cl)sc1Cl)c1nc2cc3c(cc2s1)OCO3	50.1µM*	.	.	.	.	-5.2%
CC1(C)Cc2c(sc3ncnc(N)c23)CO1	-6.6%[59 µM]	-8.7%	-0.1	-5.4%	-2.7%	16.2%
O=C(COc1ccc(F)cc1)N(Cc1ccco1)C1CCS(=O)(=O)C1 (centres undefined)	.	.	.	.	.	3.0%
CCOC1(c2ccccc2)CC1C(=O)N/N=C/c1cccc([N+](=O)[O-])c1 (centres undefined)	-4.2%	.	-0.7	-2.9%	?	1.9%
SMILES	G9a block	Tau fibril ThT	Coupling enz	Tau fibril FP	Tau fluor counter	Sfp PPTase inh
COCCN(C(=O)c1ccc(N2CCCC2=O)cc1)c1c(N)n(Cc2ccccc2)c(=O)[nH]c1=O	7.94µM*	.	.	.	.	.
CCCCN(C)C(=O)C1CCC(Cn2c(=O)[nH]c3ccsc3c2=O)CC1 (centres undefined)	-0.5%[59 µM]	-1.3%	.	-6.8%	-5.5%	.
Cc1ccc(C(=O)C2CCN(CC(=O)Nc3ccc(N(C)C)cc3)CC2)cc1	39.8µM*	?	0.4	12.3%	-14.1%	3.3%
CC(NC(=O)CN1CCN(c2cccc(Cl)c2)CC1)c1ccccc1 (centres undefined)	.	.	5.3	.	.	-0.6%
Cc1cc(Nc2ccccc2)c2c([N+](=O)[O-])c(C)cc(C)c2n1	22.4µM*	?	5.1	14.5%	?	-4.0%
CCOC(=O)C1CCCN(C2CC(=O)N(c3ccc(N4C(=O)CC(N5CCCC(C(=O)OCC)C5)C4=O)cc3)C2=O)C1 (centres undefined)	31.6µM*	-1.9%	4.3	2.7%	2.7%	-27.7%
O=C(Cc1ccc(Cl)cc1)NNC(=S)NC(=O)c1cccs1	35.5µM*	-11.0%	-5.3	0.8%	-8.4%	25.9%
COC1CCN(C(=O)c2ccc(OC3CCN(Cc4ccccn4)CC3)cc2)CC1	?	-9.0%	-4.0	-14.6%	-7.8%	-5.2%
Cc1cc(NC(=O)CCC(=O)N(CC(=O)NCC2CCCO2)c2ccc(C)c(C)c2)no1 (centres undefined)	10.3%	.	-3.6	.	.	3.7%
Cc1ccc(C)c(OCCOCCN2CCOCC2)c1	-25.9%[12.7 µM]	-8.3%	1.0	5.6%	0.1%	0.8%
O=C(NC(c1ccc(Cl)cc1)c1c(O)ccc2ccccc12)c1ccccc1 (centres undefined)	-17.1%[59 µM]	3.6%	-5.7	-7.7%	?	21.2%
CC1CCN(S(=O)(=O)c2ccc3nc(Nc4cccc(F)c4)ccc3c2)CC1	24.6%[59 µM]	21.0%	.	12.6µM*	?	.
CCOC(=O)C1CCN(C2=NC(=O)/C(=C/c3ccccc3OC)S2)CC1	-7.4%	.	5.9	.	.	0.3%
O=C(O)C1Cc2ccccc2CN1S(=O)(=O)/C=C/c1ccccc1 (centres undefined)	14.1µM*	-12.9%	0.0	0.3%	-0.3%	-7.5%
CCS(=O)(=O)c1oc(-c2ccc(F)cc2)nc1S(=O)(=O)c1ccccc1	?	15.0%	.	-9.1%	3.5%	.
O=C(Nc1ccc(Cl)cc1C(F)(F)F)C(Sc1nnc(-c2cccs2)o1)c1ccccc1 (centres undefined)	?	4.7%	-4.1	8.8%	1.3%	?
Cc1ccc(Cl)cc1NC(=O)NCc1cccn1Cc1ccc(F)cc1	-2.5%[59 µM]	3.1%	.	-14.9%	-8.5%	.
COc1cc(OC)cc(N(C(=O)c2ccco2)C(C(=O)NC2CCCC2)c2ccc(N(C)C)cc2)c1 (centres undefined)	22.4µM*	-17.1%	-0.7	6.2%	-3.5%	5.6%
Cc1cccc(Cn2cc(C(=O)Nc3cc(F)ccc3F)ccc2=O)c1	0.6%[59 µM]	0.4%	.	-3.9%	-14.0%	.
CCN(CCCNC(=O)CN1N=C(c2ccccc2)CCC1=O)c1ccccc1	11.2µM*	-3.9%	.	8.4%	-12.0%	.
CCS(=O)(=O)c1ccc(O)c(NC(=O)NC2CCCCC2)c1	.	.	0.7	9.2%	-29.8%	8.5%
Cc1cc(C)cc(OCCSc2nc3ccc(NC(=O)c4cccs4)cc3s2)c1	-4.6%[59 µM]	7.3%	.	7.08µM*	?	.
